Measured values as given in PubChem BioAssay AID1159580 (chemical genetic matrix, 2015).
“And” between values parts separate entries of the source, which are not always exact repeats. Identical values can stand only once. Screen size: about 5,500 compounds; about 2,000 (36%) were called active. Roughly 18% stayed inconclusive and do not appear here. No stated cut-off is given here; in the data, active means normalized growth mostly below about 0.91 (no sharp cut-off); inconclusive means no clear call, values can overlap the other calls; inactive means mostly above about 0.92. Some of the results follow.

Test: chemical genetic growth profiling, strain panel (AID 1159580);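 further: tested at 20 µM; growth read once vehicle control cultures reached saturation at 30 °C; 1 = growth at the plate median or of vehicle wells; lower values mean less growth of the strain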
Conditions: S. cerevisiae deletion strains, growth OD

Measured: normalized growth

CC[C@@H](CO)NC(=O)[C@@H]1C=C2c3cccc4[nH]cc(c34)C[C@H]2N(C)C1
inactive: locus YAL013W, strain DEP1, hits give low values 0.989 | locus YAL021C, strain ccr4, hits give low values 1 | locus YAL026C, strain drs2, hits give low values 0.996 | locus YAL030W, strain snc1, hits give low values 0.997 | locus YBL061C, strain skt5, hits give low values 0.999 | locus YBR009C, strain hhf1, hits give low values 0.992 | locus YBR021W, strain FUR4, hits give low values 1 | locus YBR023C, strain chs3, hits give low values 0.997 | locus YBR171W, strain sec66, hits give low values 0.998 | locus YBR229C, strain ROT2, hits give low values 0.99 | locus YBR231C, strain swc5, hits give low values 0.988 | locus YBR279W, strain paf1, hits give low values 0.996 | locus YCL011C, strain gbp2, hits give low values 1 | locus YCL016C, strain dcc1, hits give low values 0.994 | locus YCL029C, strain bik1, hits give low values 0.984 | locus YCL069W, strain vba3, hits give low values 1 | locus YCR088W, strain abp1, hits give low values 0.998 | locus YDL005C, strain med2, hits give low values 1 | locus YDL035C, strain GPR1, hits give low values 1 | locus YDL040C, strain nat1, hits give low values 0.997 | locus YDL074C, strain BRE1, hits give low values 1.02 | locus YDL101C, strain DUN1, hits give low values 0.993 | locus YDL134C, strain PPH21, hits give low values 0.98 | locus YDL185W, strain tfp1, hits give low values 0.981 | locus YDL192W, strain arf1, hits give low values 0.988 | locus YDR001C, strain nth1, hits give low values 0.998 | locus YDR069C, strain doa4, hits give low values 0.995 | locus YDR101C, strain arx1, hits give low values 0.995 | locus YDR137W, strain rgp1, hits give low values 0.995 | locus YDR150W, strain NUM1, hits give low values 1 | locus YDR159W, strain sac3, hits give low values 0.992 | locus YDR162C, strain NBP2, hits give low values 1.02 | locus YDR195W, strain ref2 0.942 | locus YDR297W, strain sur2, hits give low values 0.994 | locus YDR318W, strain mcm21, hits give low values 0.982 | locus YDR334W, strain swr1, hits give low values 1 | locus YDR335W, strain msn5, hits give low values 0.999 | locus YDR388W, hits give low values 0.99 | locus YDR392W, strain spt3, hits give low values 0.995 | locus YDR502C, strain sam2, hits give low values 1 | locus YEL003W, strain gim4, hits give low values 0.998 | locus YEL037C, strain rad23, hits give low values 1 | locus YEL061C, strain CIN8 (second series), hits give low values 1 | locus YEL061C, strain CIN8, hits give low values 0.998 | locus YER015W, strain faa2, hits give low values 0.99 | locus YER016W, strain bim1, hits give low values 0.993 | locus YER110C, hits give low values 0.977 | locus YER111C, strain swi4, hits give low values 1 | locus YER155C, strain BEM2 (second series), hits give low values 0.961 | locus YER155C, strain BEM2, hits give low values 1 | locus YER167W, strain BCK2, hits give low values 0.974 | locus YFR010W, strain ubp6, hits give low values 0.985 | locus YGL078C, strain dbp3, hits give low values 0.998 | locus YGL086W, strain mad1, hits give low values 0.959 | locus YGL167C, strain pmr1, hits give low values 1.01 | locus YGL173C, strain kem1, hits give low values 0.995 | locus YGL227W, strain vid30, hits give low values 0.991 | locus YGL240W, strain doc1, hits give low values 0.981 | locus YGL248W, strain PDE1, hits give low values 0.986 | locus YGL253W, strain hxk2, hits give low values 1.01 | locus YGR078C, strain PAC10, hits give low values 0.994 | locus YGR135W, strain pre9, hits give low values 0.958 | locus YGR229C, strain SMI1, hits give low values 0.961 | locus YGR252W, strain gcn5, hits give low values 0.949 | locus YHR013C, strain ard1, hits give low values 1.02 | locus YHR027C, strain rpn1, hits give low values 1 | locus YHR030C, strain SLT2, hits give low values 0.99 and 1.07 | locus YHR079C, strain IRE1 (second series), hits give low values 0.991 | locus YHR079C, strain IRE1, hits give low values 1.07 | locus YHR094C, strain hxt1, hits give low values 0.985 | locus YHR129C, strain ARP1, hits give low values 0.989 | locus YHR142W, strain chs7, hits give low values 1.01 | locus YHR200W, strain rpn10, hits give low values 0.978 | locus YIL066C, strain RNR3, hits give low values 0.983 | locus YIL073C, strain SPO22, hits give low values 0.945 | locus YIL125W, strain kgd1, hits give low values 0.998 | locus YIR030C, strain dcg1, hits give low values 0.991 | locus YJL092W, strain hpr5, hits give low values 0.995 | locus YJL095W, strain BCK1 (second series), hits give low values 0.995 | locus YJL095W, strain BCK1, hits give low values 0.981 and 1.04 | locus YJL115W, strain asf1, hits give low values 0.995 | locus YJL129C, strain trk1, hits give low values 0.999 | locus YJL134W, strain LCB3, hits give low values 0.992 | locus YJL154C, strain vps35, hits give low values 0.998 | locus YJL164C, strain tpk1, hits give low values 0.991 | locus YJL166W, strain qcr8, hits give low values 0.947 | locus YJL168C, strain set2, hits give low values 0.984 | locus YJL187C, strain SWE1 (second series), hits give low values 0.996 | locus YJR043C, strain POL32, hits give low values 0.975 | locus YJR066W, strain TOR1, hits give low values 0.999 | locus YJR075W, strain HOC1, hits give low values 1.02
